The whole screen tested about 37,000 compounds, of which about 100 (0.27%) were called active. The sample holds actives, similar compounds and a random draw of the others, so the mix is not that of the screen. Cut-off read from the data, not from the text of the source: active = inhibition above about 85%; inconclusive = no clear call, values can overlap the other calls; inactive = below about 68%.

The assay in a line: blocks MITF activity, primary screen, MITF inhibitor project, cell-based, luminescence (AID 2240).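 Note: human melanocyte line stably carrying TRPM1 promoter luciferase reporter.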 Particulars: TRPM1 promoter luciferase, 24 h, active compounds read high, concentration not given here.
For `C[C@@H]1CN([C@H](C)CO)C(=O)c2cc(N(C)C)ccc2O[C@@H]1CN(C)S(=O)(=O)c1cn(C)cn1`, the inhibition is 0.48% (inactive).

In the case of `CC(=O)c1c(C)nn(CC(O)COc2ccc3cc(Br)ccc3c2)c1C` (stereo not given), the inhibition is 50.6% (inactive).

On to `C[C@@H]1CN([C@H](C)CO)C(=O)Cc2cc(NC(=O)Nc3ccc(C(F)(F)F)cc3)ccc2O[C@H]1CN(C)Cc1ccc(-c2ccccc2)cc1`, for which the inhibition was -11.6% (inactive).

Take `C[C@@H]1CN([C@@H](C)CO)C(=O)c2cc(NC(=O)C3CCCCC3)ccc2O[C@@H]1CN(C)Cc1ccc(C(=O)O)cc1`: the inhibition was 1.31% (inactive).

Regarding `C/C=C(\C)C(=O)OC(/C=C/C(O)C(C)O)C1C=CC(=O)O1` (stereo not given), the inhibition is -20% (inactive).

As for `COc1ccc(C)cc1NC(=O)CSc1nc(SC)ns1`, the inhibition was 32.4% (inactive).

On to `C[C@H](CO)N1C[C@H](C)[C@H](CN(C)C(=O)Nc2ccc3c(c2)OCO3)Oc2ccc(NC(=O)Nc3ccccc3)cc2CC1=O`, for which the inhibition was -9.08% (inactive).

On to `Cc1cccc(C)c1NC(=O)C(C)N(c1ccc(Cl)cc1)S(C)(=O)=O` (stereo not given), for which the inhibition was -20.7% (inactive).

As to `C[C@@H]1CN([C@H](C)CO)C(=O)Cc2cc(NC(=O)Nc3ccc4c(c3)OCO4)ccc2O[C@@H]1CN(C)C(=O)Nc1ccccc1`, the inhibition was 8.24% (inactive).

On to `Cc1cc2oc(C(=O)Nc3sc4c(c3C(=O)NCc3ccco3)CCC4)c(C)c2cc1C`, for which the inhibition is 0.363% (inactive).

For `C[C@@H]1CN([C@@H](C)CO)C(=O)Cc2cc(NC(=O)Cc3ccccc3)ccc2O[C@@H]1CN(C)Cc1ccc2c(c1)OCO2`, the inhibition was 4.15% (inactive).

Take `COc1ccc(CN(C)C[C@H]2Oc3ccc(NC(=O)CCN4CCOCC4)cc3C(=O)N([C@@H](C)CO)C[C@H]2C)cc1`: the inhibition is 9.34% (inactive).

Regarding `O=C(CCn1nc(-c2ccccc2)c2ccccc2c1=O)Nc1cccc(Br)c1`, the inhibition was 6.27% (inactive).

As to `Cc1cc(C)c(NC(=O)CSc2nnc(-c3ccccc3)n2-c2ccc(F)cc2)c(C)c1`, the inhibition was 15.6% (inactive).

On to `O=C(O)CCCC=C(c1ccccc1)c1ccccc1`, for which the inhibition was 12.2% (inactive).

With `C[C@H](CO)N1C[C@H](C)[C@H](CN(C)C(=O)Nc2cccc3ccccc23)Oc2ccc(NS(C)(=O)=O)cc2C1=O`, the inhibition was 4.6% (inactive).

Consider `Cc1ccc(-c2nnc(Nc3ccc(C(=O)N(C)C)cc3)c3ccccc23)cc1S(N)(=O)=O`, for which the inhibition is -20.2% (inactive).

On to `COc1ccc(NC(=O)Nc2cccc3c2O[C@@H](CN(C)S(=O)(=O)c2ccc(C)cc2)[C@H](C)CN([C@@H](C)CO)C3=O)cc1`, for which the inhibition is -6.48% (inactive).

On to `C[C@@H]1CCCCO[C@@H](CN(C)Cc2ccncc2)[C@@H](C)CN([C@H](C)CO)C(=O)c2cc(NS(=O)(=O)c3cccs3)ccc2O1`, for which the inhibition is -6.77% (inactive).

Regarding `COc1ccccc1NC(=O)C1=C(C)Nc2nnnn2C1c1ccccc1OCc1ccccc1` (stereo not given), the inhibition is 41.2% (inactive).

Turning to `COc1ccc(-c2cnc3c(-c4ccsc4)cnn3c2)cc1`, the inhibition was 26.7% (inactive).

As for `C[C@H]1CN([C@@H](C)CO)C(=O)c2cccc(NC(=O)Nc3cccc4ccccc34)c2O[C@@H]1CN(C)C(=O)NC1CCCCC1`, the inhibition is 0.565% (inactive).

Regarding `Cn1c(SCc2nc3ccccc3c(=O)[nH]2)nnc1-c1cc2ccccc2o1`, the inhibition was 17.4% (inactive).

Take `C[C@H](CO)N1C[C@H](C)[C@H](CN(C)C(=O)Nc2ccccc2)Oc2ccc(NC(=O)C3CC3)cc2CC1=O`: the inhibition is -0.845% (inactive).

Consider `C[C@H](CO)N1C[C@H](C)[C@@H](CN(C)S(=O)(=O)c2cn(C)cn2)Oc2c(NC(=O)C3CC3)cccc2C1=O`, for which the inhibition is -3.68% (inactive).

With `O=C(OC1=CC(=O)c2cccc3cccc1c23)c1ccccc1`, the inhibition was 26.1% (inactive).

Take `Cc1noc(C)c1S(=O)(=O)Nc1ccc2c(c1)CC(=O)N([C@H](C)CO)C[C@@H](C)[C@@H](CN(C)C)O2`: the inhibition is -9.62% (inactive).

On to `COc1cc(S(=O)(=O)NCCN2CCOCC2)ccc1Br`, for which the inhibition is 1.46% (inactive).

For `C/C=C(/C)C(=O)O[C@H]1CC(C)(C)C[C@H]2C3=CCC4[C@@]5(C)CC[C@H](O[C@@H]6O[C@H](C(=O)O)[C@@H](O[C@@H]7O[C@H](CO)[C@H](O)[C@H](O)[C@H]7O[C@@H]7O[C@H](CO)[C@@H](O)[C@H](O)[C@H]7O)[C@H](O)[C@H]6O[C@@H]6O[C@@H](C)[C@H](O)[C@@H](O)[C@H]6O)C(C)(C)C5CC[C@@]4(C)[C@]3(C)[C@@H](OC(C)=O)[C@@H](O)[C@@]12COC(C)=O` (stereo not given in full), the inhibition is 50.5% (inactive).

Turning to `O=[N+]([O-])c1ccccc1-c1ccc(CN2CCN3CCCC3C2C2CCCCC2)o1` (stereo not given), the inhibition is -7.52% (inactive).

For the compound `c1ccc(Cn2c3ccccc3c3nnc(SCc4ccc5nonc5c4)nc32)cc1`, the inhibition was 20.6% (inactive).

For the compound `C[C@H](CO)N1C[C@H](C)[C@H](CN(C)Cc2ccc(-c3ccccc3)cc2)Oc2ccc(NS(=O)(=O)c3ccccc3)cc2C1=O`, the inhibition is 0.813% (inactive).

As to `Cc1ccc2oc3c(c(=O)c2c1)C(c1ccc([N+](=O)[O-])cc1)N(CCCN1CCOCC1)C3=O` (stereo not given), the inhibition was -26.1% (inactive).

As to `CC1OC(OC2C(OC3C(O[C@H]4CC[C@@]5(C)C(CC[C@]6(C)C5CC=C5[C@@H]7CC(C)(C)C[C@@H](O)[C@]7(C)CC[C@]56C)C4(C)C)OC(C(=O)O)C(O)C3O)OC(CO)C(O)C2O)C(O)C(O)C1O` (stereo not given in full), the inhibition is -6.6% (inactive).

Consider `O=C1c2ccccc2S(=O)c2ccccc2S(=O)(=O)N1Cc1ccccc1` (stereo not given), for which the inhibition was 46.6% (inactive).

Take `C[C@@H]1CCCCO[C@@H](CN(C)C(=O)Nc2cccc3ccccc23)[C@@H](C)CN([C@H](C)CO)C(=O)c2cc(NS(C)(=O)=O)ccc2O1`: the inhibition was -18.2% (inactive).

For `CCc1cc2c(=O)n(-c3ccccc3)c(SCC(=O)O)nc2s1`, the inhibition was -1.73% (inactive).

Turning to `CS(=O)(=O)N(CC(=O)Nc1cc(C(F)(F)F)ccc1Cl)c1ccccc1Br`, the inhibition is -1.7% (inactive).

In the case of `CC1=C(C(=O)OCc2ccccc2)OC(N)=C(C#N)C1c1ccc(F)cc1` (stereo not given), the inhibition was -8.27% (inactive).

In the case of `CS(=O)(=O)N(CC(=O)Nc1ccc(Br)cc1)c1cc(Cl)c(Cl)cc1Cl`, the inhibition was -6.97% (inactive).

As for `C[C@@H]1CN([C@@H](C)CO)C(=O)c2cc(NC(=O)Nc3ccccc3)ccc2O[C@H]1CN(C)C(=O)Nc1ccc(F)cc1`, the inhibition is 3.76% (inactive).

With `Cc1noc(C)c1NC(=O)Nc1cccc2c1O[C@@H](CN(C)Cc1ccc(C(F)(F)F)cc1)[C@@H](C)CN([C@@H](C)CO)C2=O`, the inhibition was 1.59% (inactive).

As to `C=CCn1c2ccccc2c2nnc(SCC(=O)N3c4ccccc4Sc4ccccc43)nc21`, the inhibition was 27.5% (inactive).

For `C[C@@H]1CN([C@H](C)CO)C(=O)c2cc(NS(=O)(=O)c3cccs3)ccc2O[C@@H]1CN(C)Cc1ccc(C(F)(F)F)cc1`, the inhibition is -1.87% (inactive).

Regarding `COc1ccc(CN(C)C[C@@H]2Oc3ccc(NC(=O)Nc4ccc(OC)cc4)cc3C(=O)N([C@H](C)CO)C[C@H]2C)cc1`, the inhibition is -5.96% (inactive).

On to `Cc1ccc(-n2c(SCC(=O)Nc3cccc(C)c3C)nc3ccccc3c2=O)cc1`, for which the inhibition was 14.3% (inactive).

Regarding `Cc1cc(C)c(C)c(Oc2coc3cc(OCC(=O)Nc4ccccc4Cl)ccc3c2=O)c1`, the inhibition is -3.54% (inactive).

For `C[C@H](CO)N1C[C@H](C)[C@H](CN(C)S(=O)(=O)c2cn(C)cn2)Oc2ccc(NS(=O)(=O)c3ccccc3)cc2C1=O`, the inhibition is -1.93% (inactive).

On to `O=C(NCc1ccco1)c1cc(-c2cccnc2)nc2ccc(Cl)cc12`, for which the inhibition was -14.7% (inactive).

For the compound `Cc1ccc(NC(=O)C(C)N(c2ccc(Cl)cc2)S(C)(=O)=O)c(C)c1` (stereo not given), the inhibition was -5.76% (inactive).

With `C[C@@H]1CN([C@H](C)CO)C(=O)c2cccc(NC(=O)Nc3ccc4c(c3)OCO4)c2O[C@H]1CN(C)C(=O)Nc1ccc(F)cc1`, the inhibition was 7.91% (inactive).

Consider `C[C@H](CO)N1C[C@H](C)[C@H](CN(C)C(=O)Nc2ccccc2)Oc2c(NC(=O)Nc3ccc(C(F)(F)F)cc3)cccc2C1=O`, for which the inhibition was 21.9% (inactive).

With `O=C(CCn1nc(-c2ccc(Cl)cc2)c2ccccc2c1=O)Nc1cccc(C(F)(F)F)c1`, the inhibition was 4.42% (inactive).

`Cc1ccc(S(=O)(=O)N(C)C[C@H]2Oc3c(NS(=O)(=O)c4cccs4)cccc3C(=O)N([C@@H](C)CO)C[C@@H]2C)cc1`: the inhibition was 0.709% (inactive).

On to `Cc1ccc(-c2nnc(SCC(=O)Nc3ccccc3OC(F)F)o2)cc1`, for which the inhibition is -24.6% (inactive).

Turning to `C[C@H](CO)N1C[C@H](C)[C@H](CN(C)S(=O)(=O)c2cn(C)cn2)Oc2c(NC(=O)c3ccc(-c4nccs4)cc3)cccc2C1=O`, the inhibition was -4.22% (inactive).

On to `C[C@@H]1CN([C@@H](C)CO)C(=O)c2cccc(NC(=O)Nc3ccccc3)c2O[C@H]1CN(C)Cc1ccccc1`, for which the inhibition is 41.2% (inactive).

On to `O=C(O)c1cccc(S(=O)(=O)Nc2ccc(O)cc2Sc2nc3ccccc3s2)c1`, for which the inhibition was 7.04% (inactive).

As for `COc1cc(CO)cc(Cl)c1OCc1cccc([N+](=O)[O-])c1`, the inhibition is -30.9% (inactive).

On to `COc1ccc(C)cc1S(=O)(=O)N(C)CC(=O)Nc1ccc(Br)cc1F`, for which the inhibition was 8.55% (inactive).

`Cc1cccc(NC(=O)CSc2nc3c(cc2C#N)CCCCC3)c1`: the inhibition was 0.0416% (inactive).

In the case of `CCc1ccccc1NC(=O)Cn1cnc2scc(-c3ccc(OC)cc3)c2c1=O`, the inhibition was 27.3% (inactive).

With `O=C(CSc1nnc2c(n1)[nH]c1ccccc12)Nc1cccc(C(F)(F)F)c1`, the inhibition was 63.8% (inactive).

For `Cc1cc([N+](=O)[O-])nn1CC(=O)NC(C)C`, the inhibition was 8.94% (inactive).

With `C[C@H]1CN([C@@H](C)CO)C(=O)Cc2cc(NC(=O)Nc3ccccc3)ccc2O[C@H]1CN(C)S(=O)(=O)c1cn(C)cn1`, the inhibition was -4.73% (inactive).

For the compound `Cc1cc(N(CC(=O)Nc2ccc(C(F)(F)F)cc2)S(C)(=O)=O)ccc1Br`, the inhibition was -4.48% (inactive).

Consider `O=C(CN1CCOCC1)Nc1ccc(NC(=O)CN2CCOCC2)c(Cl)c1`, for which the inhibition is -25.8% (inactive).

`C[C@H]1CN([C@@H](C)CO)C(=O)Cc2cc(NC(=O)NC3CCCCC3)ccc2O[C@@H]1CN(C)Cc1ccc(Oc2ccccc2)cc1`: the inhibition was 33.3% (inactive).

Consider `O=C(CSc1nc2c(c(C(F)(F)F)n1)CCCC2)N1c2ccccc2Sc2ccccc21`, for which the inhibition is 11% (inactive).

For the compound `C/C=C(/C)C(=O)O[C@H]1CC(C)(C)C[C@H]2C3=CCC4[C@@]5(C)CC[C@H](O[C@@H]6O[C@H](C(=O)O)[C@@H](O[C@@H]7O[C@H](CO)[C@H](O)[C@H](O)[C@H]7O[C@@H]7O[C@H](CO)[C@@H](O)[C@H](O)[C@H]7O)[C@H](O)[C@H]6O[C@@H]6O[C@@H](C)[C@H](O)[C@@H](O)[C@H]6O)C(C)(C)C5CC[C@@]4(C)[C@]3(C)[C@@H](O)[C@@H](O)[C@@]12CO` (stereo not given in full), the inhibition was 93.6% (active).

For orientation: inhibition means the drop in the measured response relative to a control, in per cent.

The values above are taken from PubChem BioAssay AID2240 (Broad Institute, 2010).
